Several values for one entry are separate records, joined by “and”; a condition that tells them apart may be missing. Equal entries are not always repeated. Results filed as inconclusive are left out. Some compounds were tested as several samples or in several runs, with calls that do not always agree. Activity calls are given as the source filed them. Rule for the calls: active = hit-call score of the fitted dose curve at least 0.9, where 1 is the maximum; inconclusive = response in the unintended direction; inactive = score below 0.9.
Columns and labels:
[1] = biological target: Estrogen receptor (Homo sapiens) + Estrogen receptor beta (Homo sapiens) (UniProt P03372+Q92731); test: OT_ER_ERaERb_1440: Odyssey Thera (OT) 24-hour HEK293T Protein-Complementation Assay for Estrogen Receptor-alpha/-beta Homodimer (AID 2283356);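 note: heteromer of ER alpha and ER beta binding domains; hits raise reporter fluorescence and both agonists and antagonists give an increase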
In short: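 Heterodimerisation of ERα (aa 310-547) and ERβ (aa 263-489) ligand binding domains was tracked as fluorescence gain in stably transfected HEK293T cells following 24 h dosing, normalised to DMSO controls.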

[2] = biological target: Estrogen receptor beta (Homo sapiens) (UniProt Q92731); test: OT_ER_ERbERb_0480: Odyssey Thera (OT) 8-hour HEK293T Protein-Complementation Assay for Estrogen Receptor-beta/-beta Homodimer (AID 2283357);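 note: active means signal gain over DMSO baseline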
In short: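 Fluorescence intensity, nuclear for agonists and nuclear plus cytoplasmic for antagonists, was quantified by laser scanning cytometry versus vehicle after 8 h treatment. The cells were HEK293T stably carrying ER beta LBD fragment-complementation partners.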

[3] = biological target: PGR (gene 5241) (UniProt P06401); test: NVS_NR_hPR: NovaScreen (NVS) Nuclear Receptor Binding Assay for human Progestron Receptor (PR) (AID 2283360);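 note: active means loss of bound radioligand signal versus DMSO baseline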
In short: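 Cell-free radioligand binding using receptor protein extracted from T47D cells, read by scintillation counting 18 hours after dosing. Loss of signal relative to DMSO baseline indicates displacement; primary screen single concentration 25 uM in duplicate, actives followed in concentration series.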

[4] = biological target: Androgen Receptor/SRC-1 Co-activator, AR (gene 367) (UniProt P10275); test: OT_AR_ARSRC1_0960: Odyssey Thera (OT) 16-hour HEK293T Protein-Complementation Assay for Androgen Receptor/SRC-1 Co-activator (AID 2283353);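 note: actives raise the signal above DMSO so potency reflects increased AR and SRC-1 complex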
In short: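 Split-Venus PCA, AR/SRC-1 fusions, stable HEK293T; 16 h compound exposure; imaged at 488 and 635 nm; N/C ratio (488 nm channel), min 400 cells/image; positive-direction fit, DMSO baseline.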

[5] = biological target: Androgen Receptor/SRC-1 Co-activator, AR (gene 367) (UniProt P10275); test: OT_AR_ARSRC1_0480: Odyssey Thera (OT) 8-hour HEK293T Protein-Complementation Assay for Androgen Receptor/SRC-1 Co-activator (AID 2283354);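 note: hits raise the complementation signal above DMSO so AC50 marks enhancers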
In short: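 HEK293T cells stably expressing AR and SRC-1 fused to Venus YFP fragments, imaged 8 h after dosing. Complementation fluorescence scored as nuclear/cytoplasmic ratio at 488 nm in at least 400 cells per image; gain fitted versus DMSO.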

[6] = biological target: guinea pig Sigma Receptor, Non-selective Binding, SIGMAR1 (gene 100135589) (UniProt Q60492); test: NVS_OR_gSIGMA_NonSelective: NovaScreen (NVS) Nuclear Receptor Binding Assay for guinea pig Sigma Receptor, Non-selective Binding (AID 2283367)
In short: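 Radioligand displacement on guinea pig brain membranes, read by filter-based scintillation counting 1 h after dosing. Loss of signal versus DMSO; initial duplicate single-point screen at 25 uM, actives followed in concentration series.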

[7] = biological target: human Adenosine Transporter (Adot), SLC29A1 (gene 2030) (UniProt Q99808); test: NVS_TR_hAdoT: NovaScreen (NVS) Transporter Assay for human Adenosine Transporter (Adot) (AID 2283368)
In short: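 U937-derived membranes, cell-free radioligand binding, filter scintillation 1 h after dosing. 25 uM duplicate screen; hits (e.g. 30% inhibition) run in concentration-response up to 50 uM; loss of signal versus DMSO.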

[8] = test system: guinea pig Dopamine Transporter (DAT), gene 100714898; test: NVS_TR_gDAT: NovaScreen (NVS) Transporter Assay for guinea pig Dopamine Transporter (DAT) (AID 2283369);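 note: active compounds lower bound radioligand signal relative to DMSO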
In short: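 Test chemicals were incubated 2 h with guinea pig striatal membranes and a radioligand; bound label was separated by filtration and counted. Screening ran at 25 uM, followed by concentration-response testing to a 50 uM maximum.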

[9] = biological target: Glucocorticoid receptor (Homo sapiens) (UniProt P04150); test: NVS_NR_hGR: NovaScreen (NVS) Nuclear Receptor Binding Assay for human Glucocorticoid Receptor (GR) (AID 2283363);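 for AC50: activity is loss of specific radioligand binding signal relative to DMSO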
In short: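 Cell-free radioligand displacement assay on extracted human GR, read 16 h after dosing by filter-based scintillation counting. Screened in duplicate at 25 uM, then concentration series for actives; loss of signal versus DMSO baseline.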

[10] = biological target: Nuclear receptor subfamily 1 group I member 2 (Homo sapiens) (UniProt O75469); test: NVS_NR_hPXR: NovaScreen (NVS) Nuclear Receptor Binding Assay for human Pregnane X Receptor (PXR) (AID 2283365);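 note: a drop in FRET signal versus DMSO baseline means the compound binds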
In short: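 Binding was measured by time-resolved fluorescence resonance energy transfer after a 2 h exposure of extracted human PXR protein without cells. Compounds were first tested at 25 uM in duplicate, with concentration series for actives; DMSO defined baseline.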

[11] = biological target: rat Androgen Receptor (AR), Ar (gene 24208) (UniProt P15207); test: NVS_NR_rAR: NovaScreen (NVS) Nuclear Receptor Binding Assay for rat Androgen Receptor (AR) (AID 2283366)
In short: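 Cell-free radioligand binding on extracts of prostate from testosterone-pretreated rats, read by filter-based scintillation counting 18 h after dosing. Loss of bound signal fitted positively versus DMSO; primary screen in duplicate at 25 uM, actives followed up in concentration series.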

[12] = biological target: Peroxisome proliferator-activated receptor gamma (Homo sapiens) (UniProt P37231); test: NVS_NR_hPPARg: NovaScreen (NVS) Nuclear Receptor Binding Assay for human Peroxisome Proliferator-activated Receptor gamma (PPARg) (AID 2283370)
In short: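 Fluorescence polarization measures competitive binding to extracted PPARg in a cell-free format. Reading is taken at 2 h; activity is signal loss relative to DMSO. Screening at 25 uM in duplicate preceded confirmatory dose series.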

[13] = biological target: Retinoic acid receptor alpha (Homo sapiens) (UniProt P10276); test: NVS_NR_hRAR_Antagonist: NovaScreen (NVS) Nuclear Receptor Binding Assay for human Retinoic Acid Alpha Receptor Antagonism (RAR) (AID 2283358)
In short: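 Cell-free TR-FRET binding assay with extracted human RARalpha in antagonist mode, read 2 h after dosing. Loss of signal was fitted relative to DMSO; the primary screen used 25 uM in duplicate, with concentration series on follow-up.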

[14] = biological target: human Serotonin Transporter (SERT), SLC6A4 (gene 6532) (UniProt P31645); test: NVS_TR_hSERT: NovaScreen (NVS) Transporter Assay for human Serotonin Transporter (SERT) (AID 2283372)
In short: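 Radioligand binding to native SERT in human platelet membranes, read by filter-based scintillation counting 1 h after dosing. Primary screen in duplicate at 25 uM; actives followed up in concentration series; loss of signal versus DMSO baseline.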

[15] = test system: rat Norepinephrine Transporter (NET), gene 83511; test: NVS_TR_rNET: NovaScreen (NVS) Transporter Assay for rat Norepinephrine Transporter (NET) (AID 2283373)
In short: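 Rat forebrain membranes; radioligand binding measured by filter-based scintillation counting 1 hour after dosing. Loss of specific binding versus DMSO baseline scored; primary screen in duplicate at 25 uM, actives followed up in concentration series.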

[16] = biological target: human Dopamine Transporter (DAT), SLC6A3 (gene 6531) (UniProt Q01959); test: NVS_TR_hDAT: NovaScreen (NVS) Transporter Assay for human Dopamine Transporter (DAT) (AID 2283374);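 note: activity means loss of bound radioligand signal relative to DMSO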
In short: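 Cell-free radioligand displacement binding at human DAT, 1 h after dosing, with filtration and scintillation counting. Primary screen in duplicate at 25 uM, actives then in concentration series. Loss of bound signal versus DMSO scored.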

[17] = biological target: Retinoic acid receptor alpha (Homo sapiens) (UniProt P10276); test: NVS_NR_hRARa_Agonist: NovaScreen (NVS) Nuclear Receptor Binding Assay for human Retinoic Acid Alpha Receptor Agonism (RAR) (AID 2283361)
In short: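 Cell-free TR-FRET binding readout with extracted receptor protein, read 2 hours after dosing; gain-of-signal fitted relative to DMSO. Screened in duplicate at 25 uM, actives then run in concentration-response.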

[18] = biological target: rat Mineralocorticoid Receptor (MR), Nr3c2 (gene 25672) (UniProt P22199); test: NVS_NR_rMR: NovaScreen (NVS) Nuclear Receptor Binding Assay for rat Mineralocorticoid Receptor (MR) (AID 2283355)
In short: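 Cell-free radioligand binding to mineralocorticoid receptor from adrenalectomized rat brain supernatant, scintillation counting after 24 h. Primary screen in duplicate at 25 uM; actives retested in concentration series. Loss of specific binding versus DMSO.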

[19] = biological target: rat Serotonin Transporter (SERT), Slc6a4 (gene 25553) (UniProt P31652); test: NVS_TR_rSERT: NovaScreen (NVS) Transporter Assay for rat Serotonin Transporter (SERT) (AID 2283375)
In short: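 Steps: rat forebrain membranes dosed with chemical (25 uM duplicate primary; concentration series for actives); 1 h incubation; labelled ligand bound, filtered, counted by scintillation. Activity scored as signal loss vs DMSO.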

Measured: AC50

Sequence of Androgen Receptor/SRC-1 Co-activator, AR (gene 367) (P10275 whole entry, looked up, the tested form may be a part): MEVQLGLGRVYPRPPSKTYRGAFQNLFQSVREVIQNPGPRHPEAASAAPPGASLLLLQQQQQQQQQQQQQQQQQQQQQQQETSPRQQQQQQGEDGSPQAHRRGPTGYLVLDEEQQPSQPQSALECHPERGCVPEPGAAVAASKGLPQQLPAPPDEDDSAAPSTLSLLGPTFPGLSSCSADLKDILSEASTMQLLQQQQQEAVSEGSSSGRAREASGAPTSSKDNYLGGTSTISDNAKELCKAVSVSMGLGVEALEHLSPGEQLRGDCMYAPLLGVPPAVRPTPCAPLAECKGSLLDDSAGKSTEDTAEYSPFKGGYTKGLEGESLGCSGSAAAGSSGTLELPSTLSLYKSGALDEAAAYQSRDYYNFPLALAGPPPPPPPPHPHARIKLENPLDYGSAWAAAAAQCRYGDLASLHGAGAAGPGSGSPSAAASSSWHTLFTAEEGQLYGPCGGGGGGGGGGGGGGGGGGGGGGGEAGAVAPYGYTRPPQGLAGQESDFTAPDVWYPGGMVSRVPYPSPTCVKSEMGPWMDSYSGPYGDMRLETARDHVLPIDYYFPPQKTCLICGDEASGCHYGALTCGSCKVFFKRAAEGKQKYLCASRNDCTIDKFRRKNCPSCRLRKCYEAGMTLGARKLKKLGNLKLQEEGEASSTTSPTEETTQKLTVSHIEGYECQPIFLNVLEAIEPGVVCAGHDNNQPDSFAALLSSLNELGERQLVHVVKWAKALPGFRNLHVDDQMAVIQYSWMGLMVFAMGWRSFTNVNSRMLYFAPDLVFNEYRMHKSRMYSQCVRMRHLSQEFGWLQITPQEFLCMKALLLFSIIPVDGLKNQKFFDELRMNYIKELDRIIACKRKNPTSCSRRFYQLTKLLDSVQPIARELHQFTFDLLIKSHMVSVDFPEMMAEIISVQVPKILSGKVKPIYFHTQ
Sequence of rat Androgen Receptor (AR), Ar (gene 24208) (P15207 whole entry, looked up): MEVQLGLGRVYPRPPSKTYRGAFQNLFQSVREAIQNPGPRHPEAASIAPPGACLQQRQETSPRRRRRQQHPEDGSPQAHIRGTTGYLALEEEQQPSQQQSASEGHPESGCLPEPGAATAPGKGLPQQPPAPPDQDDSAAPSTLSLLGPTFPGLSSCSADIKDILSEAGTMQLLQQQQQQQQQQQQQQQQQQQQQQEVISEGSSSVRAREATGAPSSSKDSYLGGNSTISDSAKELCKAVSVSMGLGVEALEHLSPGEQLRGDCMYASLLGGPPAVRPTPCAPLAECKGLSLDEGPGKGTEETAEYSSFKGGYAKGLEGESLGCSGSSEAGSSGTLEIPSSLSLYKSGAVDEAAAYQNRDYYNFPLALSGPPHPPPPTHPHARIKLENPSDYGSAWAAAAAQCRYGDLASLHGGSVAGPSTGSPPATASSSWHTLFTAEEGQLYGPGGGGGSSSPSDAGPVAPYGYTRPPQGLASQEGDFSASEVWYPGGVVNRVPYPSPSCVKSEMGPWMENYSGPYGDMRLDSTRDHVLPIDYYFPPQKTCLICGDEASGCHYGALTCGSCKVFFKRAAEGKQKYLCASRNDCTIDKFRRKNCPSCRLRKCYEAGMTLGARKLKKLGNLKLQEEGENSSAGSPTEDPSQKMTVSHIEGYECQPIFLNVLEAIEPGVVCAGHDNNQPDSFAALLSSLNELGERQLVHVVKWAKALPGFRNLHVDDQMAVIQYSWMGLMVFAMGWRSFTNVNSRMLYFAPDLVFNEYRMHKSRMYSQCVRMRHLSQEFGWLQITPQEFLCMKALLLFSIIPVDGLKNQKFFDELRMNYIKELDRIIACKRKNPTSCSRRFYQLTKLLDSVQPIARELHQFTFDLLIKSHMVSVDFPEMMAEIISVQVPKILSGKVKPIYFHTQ
Sequence of rat Serotonin Transporter (SERT), Slc6a4 (gene 25553) (P31652 whole entry, looked up): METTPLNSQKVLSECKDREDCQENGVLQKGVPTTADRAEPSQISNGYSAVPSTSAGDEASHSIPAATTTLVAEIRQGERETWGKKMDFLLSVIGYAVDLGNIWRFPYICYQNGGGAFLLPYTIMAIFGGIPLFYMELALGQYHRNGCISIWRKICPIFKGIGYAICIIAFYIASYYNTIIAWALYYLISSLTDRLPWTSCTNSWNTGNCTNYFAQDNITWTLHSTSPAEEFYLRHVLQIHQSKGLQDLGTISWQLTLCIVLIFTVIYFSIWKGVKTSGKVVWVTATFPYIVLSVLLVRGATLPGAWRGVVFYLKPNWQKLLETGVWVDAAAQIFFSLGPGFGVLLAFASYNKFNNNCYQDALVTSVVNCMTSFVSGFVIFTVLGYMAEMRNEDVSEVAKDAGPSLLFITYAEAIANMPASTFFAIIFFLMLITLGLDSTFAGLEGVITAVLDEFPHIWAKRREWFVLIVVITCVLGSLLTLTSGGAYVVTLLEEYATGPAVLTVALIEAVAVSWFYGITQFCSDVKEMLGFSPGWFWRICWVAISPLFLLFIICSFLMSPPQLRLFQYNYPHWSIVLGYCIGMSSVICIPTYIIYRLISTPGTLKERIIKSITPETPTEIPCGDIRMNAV
Sequence of Estrogen receptor beta (Homo sapiens) (Q92731 whole entry, looked up, the tested form may be a part): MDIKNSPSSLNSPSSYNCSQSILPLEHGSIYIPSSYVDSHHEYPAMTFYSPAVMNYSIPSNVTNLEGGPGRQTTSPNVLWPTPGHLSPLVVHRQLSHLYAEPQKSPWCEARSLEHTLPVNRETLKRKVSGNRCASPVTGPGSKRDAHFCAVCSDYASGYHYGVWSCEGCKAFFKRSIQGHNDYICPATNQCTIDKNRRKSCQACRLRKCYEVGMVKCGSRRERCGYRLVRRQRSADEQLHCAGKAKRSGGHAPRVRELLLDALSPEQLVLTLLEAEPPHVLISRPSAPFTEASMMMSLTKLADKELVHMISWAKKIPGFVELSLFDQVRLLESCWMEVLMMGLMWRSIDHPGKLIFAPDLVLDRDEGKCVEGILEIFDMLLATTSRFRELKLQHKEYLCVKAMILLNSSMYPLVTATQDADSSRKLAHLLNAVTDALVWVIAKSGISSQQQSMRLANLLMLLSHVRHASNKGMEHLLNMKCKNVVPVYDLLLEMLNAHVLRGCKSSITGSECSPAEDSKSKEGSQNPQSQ
Sequence of Glucocorticoid receptor (Homo sapiens) (P04150 whole entry, looked up): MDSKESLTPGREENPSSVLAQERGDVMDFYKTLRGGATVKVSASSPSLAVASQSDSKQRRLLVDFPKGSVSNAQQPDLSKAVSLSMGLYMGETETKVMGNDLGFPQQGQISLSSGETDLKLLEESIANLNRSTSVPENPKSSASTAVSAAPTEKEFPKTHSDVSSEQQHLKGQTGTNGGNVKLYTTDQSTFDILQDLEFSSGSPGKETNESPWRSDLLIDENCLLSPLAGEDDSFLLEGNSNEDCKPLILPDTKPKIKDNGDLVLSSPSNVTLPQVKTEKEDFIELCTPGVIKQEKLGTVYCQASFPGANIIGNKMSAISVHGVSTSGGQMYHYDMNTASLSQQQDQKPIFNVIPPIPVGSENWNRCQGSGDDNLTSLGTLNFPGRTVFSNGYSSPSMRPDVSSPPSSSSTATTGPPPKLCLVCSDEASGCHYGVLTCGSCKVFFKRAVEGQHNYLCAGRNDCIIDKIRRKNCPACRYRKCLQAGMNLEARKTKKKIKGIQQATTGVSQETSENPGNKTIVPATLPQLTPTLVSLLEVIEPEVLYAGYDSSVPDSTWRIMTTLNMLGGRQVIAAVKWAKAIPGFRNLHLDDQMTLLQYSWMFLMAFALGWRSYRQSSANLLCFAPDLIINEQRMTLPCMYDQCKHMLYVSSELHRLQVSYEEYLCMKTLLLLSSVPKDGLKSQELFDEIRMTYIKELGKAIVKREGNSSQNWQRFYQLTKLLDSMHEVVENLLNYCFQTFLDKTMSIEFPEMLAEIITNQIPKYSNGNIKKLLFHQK
Sequence of guinea pig Sigma Receptor, Non-selective Binding, SIGMAR1 (gene 100135589) (Q60492 whole entry, looked up): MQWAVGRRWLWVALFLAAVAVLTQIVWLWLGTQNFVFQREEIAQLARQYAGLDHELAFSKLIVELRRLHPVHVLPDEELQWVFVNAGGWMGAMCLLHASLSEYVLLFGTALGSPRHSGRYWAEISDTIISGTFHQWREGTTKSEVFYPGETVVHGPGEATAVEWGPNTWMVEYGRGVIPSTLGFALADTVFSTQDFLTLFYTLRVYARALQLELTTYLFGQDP
Sequence of Peroxisome proliferator-activated receptor gamma (Homo sapiens) (P37231 whole entry, looked up): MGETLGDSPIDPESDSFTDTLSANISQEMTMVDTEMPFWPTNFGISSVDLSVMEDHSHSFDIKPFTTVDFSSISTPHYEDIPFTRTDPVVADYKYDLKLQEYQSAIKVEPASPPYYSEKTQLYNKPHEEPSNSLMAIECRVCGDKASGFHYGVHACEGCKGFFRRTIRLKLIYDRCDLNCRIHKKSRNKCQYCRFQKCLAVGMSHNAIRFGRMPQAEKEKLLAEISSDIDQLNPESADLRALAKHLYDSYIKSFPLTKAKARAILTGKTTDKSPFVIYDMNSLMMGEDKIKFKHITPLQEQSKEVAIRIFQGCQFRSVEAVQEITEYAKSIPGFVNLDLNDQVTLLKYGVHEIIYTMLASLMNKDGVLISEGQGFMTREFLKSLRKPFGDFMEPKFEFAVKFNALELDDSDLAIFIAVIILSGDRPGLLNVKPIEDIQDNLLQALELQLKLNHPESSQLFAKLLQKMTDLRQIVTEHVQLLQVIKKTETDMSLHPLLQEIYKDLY
Sequence of Nuclear receptor subfamily 1 group I member 2 (Homo sapiens) (O75469 whole entry, looked up): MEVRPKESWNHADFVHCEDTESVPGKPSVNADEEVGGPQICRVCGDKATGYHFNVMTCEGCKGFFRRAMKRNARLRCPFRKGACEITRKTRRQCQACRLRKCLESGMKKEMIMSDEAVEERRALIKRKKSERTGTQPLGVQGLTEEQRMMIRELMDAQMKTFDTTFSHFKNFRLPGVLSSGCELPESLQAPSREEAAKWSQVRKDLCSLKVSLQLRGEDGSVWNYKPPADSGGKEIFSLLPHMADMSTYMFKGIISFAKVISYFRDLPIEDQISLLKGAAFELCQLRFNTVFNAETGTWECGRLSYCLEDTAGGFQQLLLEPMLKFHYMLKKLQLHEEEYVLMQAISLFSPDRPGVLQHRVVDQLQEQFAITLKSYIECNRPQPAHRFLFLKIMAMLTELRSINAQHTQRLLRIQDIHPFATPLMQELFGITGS

CCCCCCCCCCCCO
inactive: [1] | [2] | [3]

CCN(Cc1cccc(S(=O)(=O)O)c1)c1ccc(C(=C2C=CC(=[N+](CC)Cc3cccc(S(=O)(=O)O)c3)C=C2)c2ccccc2S(=O)(=O)[O-])cc1
inactive: [1] | [2]

Cc1occc1C(=O)Nc1ccc(C(=O)N2CCC(F)(F)/C(=C\C(=O)N3CCC(N4CCCCC4)CC3)c3ccccc32)cc1
active: [4] 32.3 µM | [1] 33.5 µM | [6] 2.93 µM | [7] 8.75 µM | [8] 7.8 µM
inactive: [5] | [2]

Cc1cc2c(cc1C(F)(F)F)N(C(=O)Nc1ccc(Oc3cccnc3C)nc1)CC2
inactive: [1] | [2]

CCCCOC(=O)c1ccc(O)cc1
inactive: [4] | [5] | [3] | [9] | [10] | [11] | [12]
active: [2] 4.69 µM and 5.25 µM and 5.52 µM | [6] 4.2 µM | [8] 25 µM

O=C(O)c1ccccc1C(=O)OCc1ccccc1
inactive: [4] | [5]

CN1C(=O)N(c2ccccc2Br)Cc2cnc(Nc3ccc4c(c3)OCC(CO)O4)nc21 (configuration not stated)
active: [12] 25 µM
inactive: [1] | [2] | [13] | [9]

CCCC(=O)OCCC(C)C
inactive: [4] | [5]
active: [3] 17.2 µM

CN(C)C(=O)C1(N2CCCCC2)CCN(CC[C@@]2(c3ccc(Cl)c(Cl)c3)CN(C(=O)c3ccccc3)CCO2)CC1
active: [4] 11.8 µM | [5] 16.6 µM | [9] 3.41 µM | [6] 6 µM | [8] 6.54 µM | [14] 36 µM | [15] 13.5 µM | [16] 2.76 µM
inactive: [3]

CC[C@@H]1C[C@H](N(Cc2cc(C(F)(F)F)cc(C(F)(F)F)c2)C(C)=O)c2cc(C(F)(F)F)ccc2N1C(=O)OC(C)C
inactive: [1] | [2] | [3] | [17] | [9]

C[C@]12CC[C@@H]3c4ccc(O)cc4CC[C@H]3[C@@H]1CCC2=O
active: [3] 0.159 µM | [19] 4.96 µM
inactive: [18] | [11]

NCc1cccc(C2CCN(C(=O)c3ccc(C#Cc4ccccc4F)o3)CC2)c1
active: [4] 14.6 µM | [5] 13.3 µM | [9] 7.56 µM | [10] 7.85 µM | [11] 15.4 µM | [6] 13.2 µM | [7] 25 µM | [8] 10 µM | [12] 5.98 µM | [15] 18.9 µM | [16] 1.79 µM | [19] 16.7 µM
inactive: [2] | [3] | [14]

OCCO
inactive: [4] | [5]

COc1cc(C(=O)NC2CCN(C)CC2)ccc1Nc1ncc2c(n1)N(C1CCCC1)CC(F)(F)C(=O)N2C
active: [4] 25.9 µM | [5] 52.5 µM | [1] 11 µM | [9] 9.44 µM | [6] 9.05 µM | [7] 1.27 µM | [8] 13.8 µM | [15] 9.31 µM | [16] 8.6 µM
inactive: [2] | [19]

O=CCCCC=O
inactive: [18] | [10] | [12]

CC1=CC(=O)/C(=C(/C)O)C(=O)O1
inactive: [1] | [2] | [3] | [12]

OC12N=C(c3ccccc3)SC1Cc1cc(Cl)ccc12 (configuration not stated)
inactive: [1] | [2]

CCCCCc1ccc(N)cc1
active: [1] 18.9 µM and 27.8 µM and 42.5 µM | [2] 65.3 µM and 55.7 µM and 56.6 µM | [8] 25 µM | [16] 8.47 µM
inactive: [1] | [2] | [12]

COCC(C)OCC(C)OCC(C)O (configuration not stated)
inactive: [4] | [5] | [1] | [2] | [3]

CCCCCCCCCC(=O)O
inactive: [4] | [5] | [16]

Clc1ccccc1C(c1ccccc1)(c1ccccc1)n1ccnc1
inactive: [1] | [2] | [10]
active: [9] 0.7 µM

Cc1ccc2oc(CN(Cc3ccccc3)C(=O)Nc3c(F)cc(F)cc3F)c(-c3ccc(Cl)cc3)c2c1
inactive: [1] | [2] | [8]
active: [7] 1.1 µM

CCCOC(=O)c1cc(O)c(O)c(O)c1
active: [1] 49 µM | [2] 25.4 µM | [8] 25 µM | [16] 10.8 µM
inactive: [12]
